The record followed here is PubChem BioAssay (Tox21).

Test [1] is described as follows: qHTS assay to identify small molecule agonists of the estrogen receptor alpha (ER-alpha) signaling pathway in the presence of an antagonist - cell viability counter screen (AID 1259386).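 Further: series mostly up to about 92 µM; cells exposed to compounds for 22 h at 37 °C before the viability read; nearly all actives have a fitted effect of over 30% in size.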 In short, it runs like this: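 Cytotoxicity was measured in parallel with the ERE-luciferase agonist screen, in the same wells. The cells were VM7Luc4E2, which endogenously express ER-alpha, and treatment was with compounds plus 10.0nM ICI-182,780 for 22hr.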

Test [2] concerns the target Progesterone receptor (Homo sapiens) (UniProt P06401). Kind of test: qHTS assay to identify small molecule agonists of the progesterone receptor (PR) signaling pathway (AID 1346784; calls by dose curve; further: nearly all actives have a fitted effect of over 30% in size). The method in brief:
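Seed PR-UAS-bla HEK 293T cells (2% charcoal-stripped FBS), incubate 6 hr at 37C; add compounds in DMSO, 16 hr at 37C; add LiveBLAzer B/G substrate, 2 hr RT; read fluorescence intensity.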
A general note: In qHTS, concentration-response curves come from the screen itself.

Test [3] has the same target. Kind of test: qHTS assay to identify small molecule antagonists of the progesterone receptor (PR) signaling pathway (AID 1346795; active means well fitted inhibition curve with a large enough effect in the signal ratio in the repeat runs, not every such curve was filed as active; the % refers to the signal ratio). In short, it runs like this:
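Screening used a GripTite HEK293T line with PR-responsive UAS-beta-lactamase. Cells were challenged with compound in the presence of 1 nM R5020 final for 16 hr at 37C; B/G FRET substrate, 2 hr room temperature, fluorescence.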

Test [4] in a line: qHTS assay to identify small molecule antagonists of the progesterone receptor (PR) signaling pathway - cell viability counter screen (AID 1346798). Further: series mostly up to about 92 µM; nearly all actives have a fitted effect of over 50% in size. The method in brief: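 Measures cytotoxicity in parallel with the PR antagonist reporter read: HEK293T PR-UAS-bla cells get compound and R5020 for 16 hr, and remaining viable cells are quantified by CellTiter-Glo luminescence.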
The nature of test [5]: qHTS assay to identify small molecule agonists of the progesterone receptor (PR) signaling pathway - cell viability counter screen (AID 1346799; calls by dose curve; further: nearly all actives have a fitted effect of over 45% in size). In short, it runs like this: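 Using the same plates as the PR reporter screen, HEK293T PR-UAS-bla cells received compounds for 16 hr at 37C and were then lysed with CellTiter-Glo; luminescence was read 30 min later at room temperature.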

Test [6] is described as follows: qHTS assay to identify small molecule antagonists of the TGF-beta/Smad signaling pathway - cell viability counter screen (AID 1346824). Further: nearly all actives have a fitted effect of over 50% in size. In short, it runs like this:
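SBE-bla HEK 293T cells were plated overnight at 37 C, then given compounds in DMSO plus TGF-beta1 (added as 0.25 ng/mL solution) for 5 hr. After the bla read, CellTiter-Glo was added to the same wells and luminescence read after 30 min at room temperature.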

A short description of test [7]: qHTS assay to identify small molecule agonists of the TGF-beta/Smad signaling pathway (AID 1346859; active means well fitted activation curve with a large enough effect in the signal ratio in the repeat runs, not every such curve was filed as active; the % refers to the signal ratio; further: series mostly up to about 77 µM). The method in brief: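 Beta-lactamase reporter activity downstream of Smad binding elements was measured in stably transfected HEK 293T cells; compounds were incubated for 5 hr, substrate for 2 hr at room temperature.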
Test [8] concerns the target Thyrotropin-releasing hormone receptor (Homo sapiens) (UniProt P34981). The test is described as follows: qHTS assay to identify small molecule antagonists of the thyrotropin-releasing hormone receptor (TRHR) signaling pathway (AID 1346877; active means well fitted inhibition curve with a large enough effect in the repeat runs, not every such curve was filed as active; further: potency means the concentration at half of the fitted maximal effect; on activity, negative = inhibition: series mostly up to about 51 µM). In short, it runs like this: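 Antagonism is measured as suppression of the calcium response to 1 nM TRH in TRHR-HEK293 cells that have been dye-loaded for 2 h at 37 °C after overnight plating. Each compound is tested at 15 concentrations in triplicate.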

Test [9] shares this target. Kind of test: qHTS assay to identify small molecule agonists of the thyrotropin-releasing hormone receptor (TRHR) signaling pathway (AID 1346891; calls by dose curve;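 further: HEK293 cells expressing TRHR with calcium dye readout; series mostly up to about 58 µM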). In short, it runs like this: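 Overnight-plated (18 h, 37 °C, 5% CO2) TRHR-Hek293 cells; 2 h calcium dye at 37 °C; compound in DMSO; 3-min kinetic fluorescence read.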
The nature of test [10]: Human pregnane X receptor (PXR) small molecule agonists, qHTS cell viability counter screen (AID 1346977). Further: nearly all actives have a fitted effect of over 50% in size. Further: potency means the concentration at half of the fitted maximal effect. The method in brief: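 After a 5hr pre-incubation, PXR-Luc HepG2 cells received compounds plus positive control in DMSO and were kept 24hr at 37C. Cell viability was quantified by fluorescence from CellTiter-Fluor added for the final hour.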
Test [11] can be described thus: Caspase-3/7 induction in HepG2 cells by small molecules, qHTS assay (AID 1346978). Further: nearly all actives have a fitted effect of over 15% in size. The method in brief: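 Wild-type HepG2 cells (2,000/well) were settled 5 h at 37 C, 5% CO2, then exposed to compounds in DMSO for 17 h. Caspase-3/7 activity was read by luminescence 30 min after adding Caspase-Glo 3/7 reagent at room temperature.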
Test [12] in a line: Caspase-3/7 induction in CHO-K1 cells by small molecules, qHTS cell viability counter screen (AID 1346979). Further: nearly all actives have a fitted effect of over 35% in size. Further: potency means the concentration at half of the fitted maximal effect. In short, it runs like this: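 Multiplexed with Caspase-Glo 3/7 in CHO-K1 cells, this counter screen added CellTiter-Fluor after 16hr of compound exposure and recorded fluorescence 1hr later.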
Test [13] is described as follows: Caspase-3/7 induction in CHO-K1 cells by small molecules, qHTS assay (AID 1346980). Further: nearly all actives have a fitted effect of over 15% in size. In short, it runs like this:
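Wild-type cells were seeded at 1,500 per well and settled 5 hr at 37 C, 5% CO2, then exposed to DMSO-dissolved compounds for 17 hr. Caspase-Glo 3/7 reagent was added, and luminescence was read after 30min at room temperature.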

Test [14] can be described thus: Caspase-3/7 induction in HepG2 cells by small molecules, qHTS cell viability counter screen (AID 1346981). Further: nearly all actives have a fitted effect of over 30% in size. Further: potency means the concentration at half of the fitted maximal effect. On activity change, negative = cytotoxicity: series mostly up to about 92 µM. In short, it runs like this:
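Cell viability is measured as a cytotoxicity counter screen alongside the Caspase-Glo 3/7 readout in identical wells. Wild-type HepG2 cells are treated with test compounds for 16 hr at 37 C before CellTiter-Fluor addition and a 1-hr incubation.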

The target in test [15] is Nuclear receptor subfamily 1 group I member 2 (Homo sapiens) (UniProt O75469). Kind of test: Human pregnane X receptor (PXR) small molecule agonists, qHTS assay (AID 1346982). Further: nearly all actives have a fitted effect of over 35% in size. Further: potency means the concentration at half of the fitted maximal effect. In short, it runs like this:
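Cells: HepG2 stably carrying PXR-Luc. Medium held 5% charcoal-stripped FBS. Compounds in DMSO added after 5 hr plating, incubated 24 hr, then luminescence quantified with ONE-Glo.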

Test [16] deals with Acetylcholinesterase (Homo sapiens) (UniProt P22303). Kind of test: Acetylcholinesterase (AChE) small molecule antagonists: colormetric cell-based qHTS assay (AID 1347395; calls by dose curve; further: nearly all actives have a fitted effect of over 30% in size; further: potency means the concentration at half of the fitted maximal effect). In short, it runs like this:
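In this cell-based qHTS, attached SH-SY5Y cells were treated with test chemicals for 30 min, after which acetylthiocholine hydrolysis was followed by DTNB colour development over 90 min at 37 C.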

Test [17] in a line: qHTS assay to identify small molecule agonists of the TGF-beta/Smad signaling pathway - cell viability counter screen (AID 1346829). Further: top concentration of the series differs between compounds; nearly all actives have a fitted effect of over 45% in size. In short, it runs like this:
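Luminescence from CellTiter-Glo, read after a 30 min room-temperature incubation, gives cell viability of SBE-bla HEK 293T cells treated 5 hr with compounds at 37 C.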

The structures appear in SMILES notation. Several values for one entry are separate records, joined by “and”; a condition that tells them apart may be missing. Identical values can stand only once. Values without a mark were called inactive. Records with an inconclusive call do not appear. Activity calls are given as the source filed them. Unless noted, the call rests on the fitted dose curve; in most records, active means well fitted curve in the direction sought with a large enough effect in the repeat runs; inconclusive means weak or mixed curves; inactive means no such curve, though single readings can be large; an effect the other way counts as inactive or inconclusive.
On the % scale 0 is the no-effect control and ±100 the full control effect.

Progesterone receptor (Homo sapiens), sequence (P06401 whole entry, looked up): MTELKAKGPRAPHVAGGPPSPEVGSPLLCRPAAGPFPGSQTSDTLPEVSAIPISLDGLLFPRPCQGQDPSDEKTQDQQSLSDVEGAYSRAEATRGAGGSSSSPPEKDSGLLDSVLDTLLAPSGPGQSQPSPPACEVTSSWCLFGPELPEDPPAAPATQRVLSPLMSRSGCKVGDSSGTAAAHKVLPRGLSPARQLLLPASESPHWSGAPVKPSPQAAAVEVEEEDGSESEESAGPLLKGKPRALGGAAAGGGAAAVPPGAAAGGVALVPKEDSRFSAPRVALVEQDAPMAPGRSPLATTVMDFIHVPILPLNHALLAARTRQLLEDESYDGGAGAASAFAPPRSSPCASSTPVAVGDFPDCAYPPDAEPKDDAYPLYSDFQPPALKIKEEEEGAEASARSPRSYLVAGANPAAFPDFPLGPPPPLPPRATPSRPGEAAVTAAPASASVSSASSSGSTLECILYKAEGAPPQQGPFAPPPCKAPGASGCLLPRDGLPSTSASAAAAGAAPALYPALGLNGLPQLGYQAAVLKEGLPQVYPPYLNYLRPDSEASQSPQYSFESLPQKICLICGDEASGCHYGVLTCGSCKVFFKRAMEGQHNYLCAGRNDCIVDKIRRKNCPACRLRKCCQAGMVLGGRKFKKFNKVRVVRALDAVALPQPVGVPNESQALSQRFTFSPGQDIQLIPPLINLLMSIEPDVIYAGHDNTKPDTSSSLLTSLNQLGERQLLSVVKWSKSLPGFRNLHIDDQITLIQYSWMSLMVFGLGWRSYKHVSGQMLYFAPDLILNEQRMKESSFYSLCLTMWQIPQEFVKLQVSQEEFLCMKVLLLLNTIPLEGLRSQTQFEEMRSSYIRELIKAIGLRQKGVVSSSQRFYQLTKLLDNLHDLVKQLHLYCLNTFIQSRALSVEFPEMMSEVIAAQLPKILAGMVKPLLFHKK
Nuclear receptor subfamily 1 group I member 2 (Homo sapiens), sequence (O75469 whole entry, looked up): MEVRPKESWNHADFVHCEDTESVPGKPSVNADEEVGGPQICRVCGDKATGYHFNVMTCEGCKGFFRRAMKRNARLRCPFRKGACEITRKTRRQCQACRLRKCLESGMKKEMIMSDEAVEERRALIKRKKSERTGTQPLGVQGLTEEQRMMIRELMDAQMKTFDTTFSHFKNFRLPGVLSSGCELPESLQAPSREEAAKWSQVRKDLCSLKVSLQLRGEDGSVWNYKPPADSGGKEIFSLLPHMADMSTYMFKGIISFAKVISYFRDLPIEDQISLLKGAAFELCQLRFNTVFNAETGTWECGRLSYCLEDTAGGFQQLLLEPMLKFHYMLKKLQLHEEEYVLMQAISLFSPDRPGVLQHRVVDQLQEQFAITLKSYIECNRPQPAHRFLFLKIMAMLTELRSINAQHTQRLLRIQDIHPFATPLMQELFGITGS
Thyrotropin-releasing hormone receptor (Homo sapiens), sequence (P34981 whole entry, looked up): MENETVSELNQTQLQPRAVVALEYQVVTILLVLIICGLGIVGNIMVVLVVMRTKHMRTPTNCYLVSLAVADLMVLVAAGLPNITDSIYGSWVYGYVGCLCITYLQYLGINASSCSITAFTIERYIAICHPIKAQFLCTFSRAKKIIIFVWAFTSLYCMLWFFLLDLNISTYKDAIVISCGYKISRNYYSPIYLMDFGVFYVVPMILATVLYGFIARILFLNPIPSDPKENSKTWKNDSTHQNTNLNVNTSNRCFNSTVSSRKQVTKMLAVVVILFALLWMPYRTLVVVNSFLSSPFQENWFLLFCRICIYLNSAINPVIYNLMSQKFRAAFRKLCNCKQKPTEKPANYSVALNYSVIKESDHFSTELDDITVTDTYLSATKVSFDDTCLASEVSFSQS
Acetylcholinesterase (Homo sapiens), sequence (P22303 whole entry, looked up): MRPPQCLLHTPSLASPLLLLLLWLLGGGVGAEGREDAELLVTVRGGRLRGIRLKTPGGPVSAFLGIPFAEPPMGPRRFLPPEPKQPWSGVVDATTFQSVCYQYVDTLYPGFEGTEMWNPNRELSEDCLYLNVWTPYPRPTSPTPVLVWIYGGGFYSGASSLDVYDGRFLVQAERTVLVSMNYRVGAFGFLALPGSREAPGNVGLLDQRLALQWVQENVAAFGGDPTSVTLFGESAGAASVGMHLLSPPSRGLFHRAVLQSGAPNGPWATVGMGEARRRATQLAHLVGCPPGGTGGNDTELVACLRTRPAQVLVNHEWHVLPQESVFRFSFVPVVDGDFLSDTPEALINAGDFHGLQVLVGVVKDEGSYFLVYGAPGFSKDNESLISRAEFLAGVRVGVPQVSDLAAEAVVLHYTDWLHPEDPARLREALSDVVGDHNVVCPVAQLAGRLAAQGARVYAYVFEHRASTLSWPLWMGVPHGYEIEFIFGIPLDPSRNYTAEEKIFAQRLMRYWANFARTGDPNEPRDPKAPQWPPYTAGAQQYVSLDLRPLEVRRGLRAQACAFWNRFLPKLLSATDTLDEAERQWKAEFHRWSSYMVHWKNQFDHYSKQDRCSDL

Consider `CCCC[N+](CCCC)(CCCC)CCCC`, for which the Potency entry in [1], in [2], in test [3], in test [4], in test [5] and in test [6] was “inactive” each time. Also, the Potency result in test [8], in test [10], in test [11], in test [12], in test [13] and in [14] was “inactive” in each case. In addition, the Potency result in test [15] is “inactive”. The result in test [7] and in [9] was inactive. In test [16], the Potency was 44.7 µM (active).

With `CCCCCCCCCCCCN=C(N)N`, the activity change, negative = cytotoxicity in test [1] was -1.52% [at 3.27 µM]; in test [4], 1.32% [at 3.27 µM]; in test [5], 0.561% [at 3.27 µM]; in test [10], 1.51% [at 3.27 µM]; in test [12] it was -4.73% [at 3.27 µM]. Also, the activation is 2.06% [at 3.27 µM] in test [2], 1.13% [at 2.72 µM] in test [7], 0.32% [at 2.04 µM] in test [9] and 13.3% [at 3.27 µM] in [15]. In addition, the activity change, negative = inhibition in test [3] is 1.76% [at 3.27 µM]. Besides, the activity, negative = inhibition in test [8] is 1.26% [at 1.81 µM]; in test [16] it was -5.91% [at 4.07 µM]. In addition, the caspase activation in test [11] is -1.34% [at 3.27 µM].

Regarding `Nc1cc(Cl)cc(C(=O)O)c1Cl`, the Potency entry in [1], in test [2], in test [3], in [4], in test [5] and in test [6] was “inactive” throughout. The Potency entry in [17], in [8], in test [10], in test [11], in [13] and in test [14] was “inactive” throughout. Further, the Potency result in test [15] and in [16] was “inactive” in each case. For the same compound, the outcome in test [9] was inactive.

Take `O=C(CCl)CCl`: the Potency entry in [1], in [2], in test [3], in test [4], in test [5] and in test [6] was “inactive” throughout. The Potency entry in [8], in test [10], in test [11], in [13] and in test [16] was “inactive” each time. Further, the outcome in test [7] and in test [9] was inactive. The Potency in [12] is 50.3 µM (active) and 30.6 µM (active); in test [15] it was 56.5 µM (active) and 61.1 µM (active).

On to `CCOP(=S)(OCC)Oc1ccc(S(C)=O)cc1` (configuration not stated), for which the Potency entry in [1], in test [2], in test [3], in [4], in [5] and in test [17] was “inactive” throughout. Further, the Potency entry in [8], in [10], in test [11], in test [12], in [13] and in test [14] was “inactive” in each case. The outcome in [9] was inactive. Also, in [15], the Potency was 38.6 µM (active).

For the compound `C=CC(C)(CCC=C(C)C)OC(=O)c1ccccc1N` (configuration not stated), the Potency entry in [1], in test [2], in test [3], in [4], in test [5] and in [6] was “inactive” throughout. Moreover, the Potency result in test [17], in test [8], in [10], in test [11] and in test [13] was “inactive” throughout. The compound was called inactive in test [7] and in test [9].

`O=C1c2ccccc2C(=O)N1SC(Cl)(Cl)Cl`: the Potency entry in test [1], in test [2], in [3], in test [4], in test [5] and in test [17] was “inactive” throughout. The Potency entry in test [11], in test [13] and in test [16] was “inactive” each time. Besides, the outcome in test [7] was inactive. Moreover, the Potency is 33.3 µM (active) in [8]; 39.8 µM (active) and 17.2 µM (active) in test [10]; 4.27 µM (active) and 5.45 µM (active) in test [12]; 24.3 µM (active) in test [14]; 6.03 µM (active) in [15].

As to `C=C(C)C(=O)OCCCCOC(=O)C(=C)C`, the Potency entry in [1], in [2], in test [3], in test [4], in test [5] and in test [6] was “inactive” in each case. In addition, the Potency result in test [17], in test [8], in test [10], in test [11], in test [12] and in [13] was “inactive” each time. The Potency result in test [14], in test [15] and in test [16] was “inactive” throughout. In addition, the outcome in [9] was inactive.
